CSC inhib – cancer stem cell inhibition. 300,000 tested, 1.1% active. inhibition, % at 7.5 µM. cancer stem cell-like cells viability, luminescence; in the data active = inhibition above about 75%; inconclusive = no clear call, values can overlap the other calls; tested in HMLE shEcad cells
Mdm2 MdmX PPI – inhibitors of human Mdm2/MdmX interaction; SaOS-2 split-luciferase Mdm2/MdmX complementation, luminescence; inhibition, % at 8 µM; 330,000 tested, 3% active;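 active = inhibition of at least 50% at 8 µM in the primary screen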
Target sequence (O15151 whole entry, looked up): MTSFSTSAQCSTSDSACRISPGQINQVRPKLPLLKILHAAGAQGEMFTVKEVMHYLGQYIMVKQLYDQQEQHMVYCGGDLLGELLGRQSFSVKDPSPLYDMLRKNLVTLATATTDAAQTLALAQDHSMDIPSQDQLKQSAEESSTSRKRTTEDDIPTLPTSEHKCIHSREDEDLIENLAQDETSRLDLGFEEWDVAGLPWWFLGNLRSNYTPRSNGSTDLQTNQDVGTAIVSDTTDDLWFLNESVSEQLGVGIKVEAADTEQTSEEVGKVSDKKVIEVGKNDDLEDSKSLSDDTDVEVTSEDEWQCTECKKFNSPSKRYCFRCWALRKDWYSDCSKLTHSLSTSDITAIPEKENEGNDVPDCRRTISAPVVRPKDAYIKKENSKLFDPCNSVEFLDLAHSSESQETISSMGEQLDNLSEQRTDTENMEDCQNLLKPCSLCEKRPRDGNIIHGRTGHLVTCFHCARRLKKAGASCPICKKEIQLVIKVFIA
Target sequence (Q00987 whole entry, looked up): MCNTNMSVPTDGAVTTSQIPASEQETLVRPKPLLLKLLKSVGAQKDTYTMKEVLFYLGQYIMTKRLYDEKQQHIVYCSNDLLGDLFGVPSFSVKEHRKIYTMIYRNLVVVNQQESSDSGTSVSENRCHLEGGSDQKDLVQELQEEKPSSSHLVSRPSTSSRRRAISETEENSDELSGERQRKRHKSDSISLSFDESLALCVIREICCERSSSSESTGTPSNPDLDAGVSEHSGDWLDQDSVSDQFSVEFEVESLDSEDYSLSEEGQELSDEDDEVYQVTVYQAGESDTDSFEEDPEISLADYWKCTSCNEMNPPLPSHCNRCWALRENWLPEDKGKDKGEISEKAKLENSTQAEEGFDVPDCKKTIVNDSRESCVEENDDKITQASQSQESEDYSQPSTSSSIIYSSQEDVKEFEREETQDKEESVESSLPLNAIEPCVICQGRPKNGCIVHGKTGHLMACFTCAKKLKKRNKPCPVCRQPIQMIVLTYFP
Beta cell apopt – blocks beta cell apoptosis. INS-1E cytokine-induced death, ATP luminescence, 48 h; percent of positive-control rescue, neutral wells zero. protection from apoptosis, % (no concentration beside the values). 300,000 tested, 0.8% active. AID 435005;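 active = Every replicate reaches about 75%, or at least half do and their mean reaches it too, limit read from the data; inconclusive = At least half of replicates reach the limit but their mean does not; inactive = Under half of replicates reach the limit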;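 note: higher means more ATP so stronger rescue from cytokine killing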
Bfl-1 A1 inh – inhibitors of the anti-apoptotic protein A1, read as caspase activation; MEF A1-2A-BIM cells, Caspase-Glo 3/7 luminescence, 3 h; percent of clofoctol response, vehicle zero; caspase activation, % (concentration not given with the values); 330,000 tested, 0.066% active; AID 2462;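 active = over half of replicate activation scores above 10%, or exactly half above 10 with the replicate mean above 10; inconclusive = replicate mean below 10 yet half the replicates above 10; inactive = over half of replicates below 10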
aSyn UTR inh – MLPCN primary screen, SNCA 5' untranslated region. alpha-synuclein 5'UTR reporter, inhibitor activity. inhibition, % (tested at 7.5 µM). 300,000 tested, 0.82% active. AID 1813; in the data active = inhibition above about 60%; inconclusive = no clear call, values can overlap the other calls;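 note: H4 neuroglioblastoma cells stably carrying SNCA 5'UTR luciferase fusion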
Mdm2 MdmX conf – human Mdm2/MdmX binding inhibition, confirmed. shares compounds with Mdm2 MdmX PPI. inhibition, % at 8 µM. luminescent assay. AID 489028. 10,000 tested, 55% active; in the data active = inhibition above about 40%
Full FLuc ctr – counter-screen for Mdm2/MdmX inhibitors: full-length luciferase; shares compounds with Mdm2 MdmX PPI; SaOS-2 full-length luciferase counterscreen, luminescence; inhibition, % at 8 µM; 6,200 tested, 77% active; AID 504607;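 active = mean inhibition at 8 µM reaching about 37%, which flags the compound as non-specific, limit read from the data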;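 note: p53-null SaOS-2 cells with luciferase driven by a doxycycline-inducible promoter; compound on cells about two nights before reading with doxycycline added after day one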
Of the large screens only hits and unclear results are named; the others gave an inactive call (follow-up assays come after a bar, where shown). Compounds with a hit are over-represented: about 4.1% of the library has one in this group of screens.

O=c1oc2ccccc2cc1-c1cn2cccnc2n1	none
COc1cc(/C=C2/SC(=Nc3ccc(O)cc3)NC2=O)ccc1O	Mdm2 MdmX PPI 74 | Mdm2 MdmX conf 72 | Full FLuc ctr 68
COc1ccc(OCC(O)CNC(C)c2ccccc2)cc1 (stereo not drawn)	none
N#CC1=C(N)Oc2cc(N)ccc2C1c1ccc(F)cc1F (stereo not drawn)	Mdm2 MdmX PPI 59 | Mdm2 MdmX conf inactive
O=S(=O)(NCCCNS(=O)(=O)c1c(F)cccc1F)c1ccc2c(c1)OCCO2	none (no result: aSyn UTR inh)
COc1ccc(C(C(=O)NC2CCCCC2)N(C(=O)CCl)c2ccc(C)cc2)cc1 (stereo not drawn)	Mdm2 MdmX PPI 98 | Mdm2 MdmX conf 100 | Full FLuc ctr 54
COc1cccc(/C=N/Nc2nc3ccccc3n3cnnc23)c1	none
COc1ccc(N2CCc3c(C)nc4c(OC)cccc4c32)cc1	Mdm2 MdmX PPI 57.8, aSyn UTR inh 89.1 | Mdm2 MdmX conf 56.5 | Full FLuc ctr 55.1
Cc1cc(NC(=O)COC(=O)CCS(=O)(=O)c2cc(Cl)ccc2Cl)no1	none (no result: CSC inhib)
CC[C@](C)(O)c1cc2ccccc2c(=O)o1	none (no result: aSyn UTR inh)
CC(=O)Nc1ccc(S(=O)(=O)NC2(C(F)(F)F)NC(=O)N(c3ccc(C)cc3)C2=O)cc1 (stereo not drawn)	none (no result: Beta cell apopt)
CC1(C)CC[C@]2(C(=O)O)CC[C@]3(C)C(=CC[C@@H]4[C@@]5(C)CC[C@H](O[C@@H]6O[C@H](C(=O)O)[C@@H](O)[C@H](O[C@@H]7OC[C@H](O)[C@H](O)[C@H]7O)[C@H]6O)C(C)(C)[C@@H]5CC[C@]43C)[C@@H]2C1	CSC inhib 99, Mdm2 MdmX PPI 79, Beta cell apopt 109 (no result: aSyn UTR inh) | Mdm2 MdmX conf inactive | Full FLuc ctr 44
CC(C)c1ccc(N(CC(=O)NCc2cccnc2)S(=O)(=O)c2ccccc2)cc1	none
CCc1nc2ccc(C(=O)N3CCN(c4cccc(OC)c4)CC3)cc2nc1CC	Mdm2 MdmX PPI 64 | Mdm2 MdmX conf inactive | Full FLuc ctr 63
C=CCOc1cccc(C(=O)/C=C2/C(=O)Nc3ccccc32)c1	Mdm2 MdmX PPI 85.6 | Mdm2 MdmX conf inactive
Cc1ccc2c(C(=O)CCl)c(C)[nH]c2c1	Mdm2 MdmX PPI 91.8 | Mdm2 MdmX conf 77.0 | Full FLuc ctr 60.0
CCc1ccc(N2CC(C(=O)Nc3cccc(S(=O)(=O)N4CCCC4)c3)CC2=O)cc1 (stereo not drawn)	none (no result: CSC inhib)
CS(=O)(=O)N1CCc2cc(C(=O)Nc3ccc(COCC(F)(F)F)cc3)ccc21	none
C[C@H](CO)N1C[C@H](C)[C@@H](CN(C)S(=O)(=O)c2ccc(F)cc2)Oc2ccc(NS(=O)(=O)c3ccc(F)cc3)cc2C1=O	none (no result: aSyn UTR inh)
Cc1ccc(S(=O)(=O)N/N=C2/CC(c3ccccc3)Oc3ccccc32)cc1[N+](=O)[O-] (stereo not drawn)	none
COc1ccc(/C=C/C(=O)NC(=S)Nc2cc3oc4ccccc4c3cc2OC)cc1	Mdm2 MdmX PPI 90 | Mdm2 MdmX conf inactive
Cc1ccc(NC(=O)Cc2cc(C(=O)O)c3ccccc3n2)c(C)c1	Mdm2 MdmX PPI 82 | Mdm2 MdmX conf 59 | Full FLuc ctr 40
Cc1onc(-c2ccccc2Cl)c1C(=O)N[C@@H](C)c1ccccc1	none
CN(C)CCNc1ncnc2c1sc1nc(N3CCOCC3)c3c(c12)CC(C)(C)SC3	Mdm2 MdmX PPI 70, aSyn UTR inh 72 | Mdm2 MdmX conf 45 | Full FLuc ctr 75
CCCCn1c(SCC(=O)Nc2ccc(NC(C)=O)cc2)nc2ccccc2c1=O	none
COc1ccc(Cn2cc3c(-c4ccc(F)cc4)nnc-3c3cc(OC)c(OC)cc32)cc1	Mdm2 MdmX PPI 100, Beta cell apopt 100 (no result: aSyn UTR inh) | Mdm2 MdmX conf 96 | Full FLuc ctr 68
O=C(COC(=O)c1c2c(nc3ccccc13)/C(=C/c1ccco1)CC2)NC1CCCC1	none (no result: CSC inhib, Mdm2 MdmX PPI, Beta cell apopt, Bfl-1 A1 inh)
O=C(Nc1ccc(C(=O)NCCCN2CCN(c3ccccc3)CC2)cc1)C1=CSCCO1	none (no result: Beta cell apopt)
O=c1[nH]cnc2c1ncn2[C@@H]1O[C@H](COS(=O)(=O)O)[C@@H](O)[C@H]1O	none (no result: aSyn UTR inh)
COc1ccc(N2CCN(S(=O)(=O)c3cc(-c4cc(C)no4)ccc3C(C)C)CC2)cc1	Mdm2 MdmX PPI 50.6 | Mdm2 MdmX conf inactive
CCOC(=O)c1c(C)[nH]c(C(=O)OCC(=O)NCc2ccc(F)cc2)c1C	Mdm2 MdmX PPI 78 (no result: CSC inhib, aSyn UTR inh) | Mdm2 MdmX conf inactive
CCOC(=O)c1c(NC(C)=O)sc2c(OCC(O)CNC(C)(C)C)c(Br)ccc12 (stereo not drawn)	Mdm2 MdmX PPI 100.3 | Mdm2 MdmX conf 100.0 | Full FLuc ctr 54.0
C[C@@H]1CN([C@H](C)CO)C(=O)c2cc(NS(=O)(=O)c3ccc(F)cc3)ccc2O[C@@H]1CN(C)Cc1ccc(Cl)c(Cl)c1	Mdm2 MdmX PPI 77.6 (no result: CSC inhib, Beta cell apopt, Bfl-1 A1 inh, aSyn UTR inh) | Mdm2 MdmX conf 56.6 | Full FLuc ctr 49.6
COc1ccccc1NS(=O)(=O)c1ccc(C)c(NC(=O)c2c(C)noc2C)c1	none (no result: aSyn UTR inh)
COc1ccc([C@H]2CC(=O)C=C(c3c(OC)cccc3OC)C2)cc1	Mdm2 MdmX PPI 55.7 (no result: aSyn UTR inh) | Mdm2 MdmX conf 53.0 | Full FLuc ctr 50.8
COCCN(C(=O)COC(=O)/C=C/c1ccc2c(c1)OCO2)c1c(N)n(Cc2ccccc2)c(=O)[nH]c1=O	none
CCOC(=O)C(CC(=O)O)=C(c1ccccc1)c1ccccc1	none
COc1ccc(CCn2c(=N)c(C(=O)NC3CCCCC3)cc3c(=O)n4ccccc4nc32)cc1	Mdm2 MdmX PPI 93.1 | Mdm2 MdmX conf inactive | Full FLuc ctr 81.8
Cc1ccc(NC(=O)CSc2nc3sc(C)cc3c(=O)n2C)cc1	none
Cc1cc(C)cc(NC(=O)[C@H](Cc2c[nH]c3ccccc23)NC(=O)[C@@H]2Cc3ccccc3CN2)c1	Mdm2 MdmX PPI 60 | Mdm2 MdmX conf inactive
CN(C)CCCN1c2ccccc2Sc2ccc(Cl)cc21	Mdm2 MdmX PPI 67.9 | Mdm2 MdmX conf inactive
CCN(CC)CCCNC(=O)c1cc2c(-c3ccc(Cl)cc3)nn(C)c2s1	CSC inhib 98, Mdm2 MdmX PPI 64 | Mdm2 MdmX conf inactive
O=c1oc2ccccc2cc1-c1cn2ccccc2n1	Mdm2 MdmX PPI 76.1, aSyn UTR inh 98.2 | Mdm2 MdmX conf 62.1 | Full FLuc ctr 72.0
CN(C)c1ccc(C2C=C(c3ccc(Cl)cc3OC(F)F)Nc3ncnn32)cc1 (stereo not drawn)	Mdm2 MdmX PPI 66 | Mdm2 MdmX conf 54 | Full FLuc ctr 49
O=S(=O)(/C=C/c1ccccc1)Oc1ccccc1	Mdm2 MdmX PPI 76 | Mdm2 MdmX conf 50 | Full FLuc ctr 78
Cc1cccc(C)c1NC(=O)CN1C(=O)NC(C)(C2CC2)C1=O (stereo not drawn)	none (no result: aSyn UTR inh)
O=c1cc(-c2ccccc2)[nH]n1-c1ccc([N+](=O)[O-])cc1	CSC inhib 138, Mdm2 MdmX PPI 55 | Mdm2 MdmX conf inactive
CCN(CC)S(=O)(=O)c1ccc(NC(=O)c2cc(-c3cccs3)nc3ccccc23)cc1	Mdm2 MdmX PPI 50.2 | Mdm2 MdmX conf inactive
Cc1ccc(-c2nn3c(C)nnc3c3ccccc23)cc1S(=O)(=O)N(C)CCO	Mdm2 MdmX PPI 52.9 | Mdm2 MdmX conf inactive

Source: PubChem (several laboratories)
